Screening data deposited in PubChem BioAssay by National Center for Advancing Translational Sciences (NCATS).
Rows were chosen to be rich in hits. Some 12% of all compounds tested hit in one or more screens of this group.
L3MBTL1 inh – qHTS Assay for the Inhibitors of L3MBTL1; Lethal(3)malignant brain tumor-like protein 1 (Homo sapiens), Q9Y468; actives 0.66% (n = 230,000); Potency, µM (highest dose often 57.1 µM), usual class: inhibitors; AlphaScreen L3MBTL1–H3K9me1 peptide binding; AID 485360, 2010; note: nearly all actives have a fitted effect of over 60% in size
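Displacement of a biotinylated histone H3(1-15) peptide monomethylated at Lys9 (75 nM) from L3MBTL1 (50 nM) was measured by AlphaScreen after a 30 min room-temperature compound incubation; cefsulodin titration served as intraplate control.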
Sfp PPTase inh – qHTS Assay for Inhibitors of Bacillus subtilis Sfp phosphopantetheinyl transferase (PPTase); 4'-phosphopantetheinyl transferase ffp (Bacillus subtilis), Q9F4F7; Biochemical Sfp PPTase activity, qHTS; Potency, µM, hits mostly inhibitors; actives 3.5% (n = 310,000); AID 1490, 2009;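 note: the enzyme is Sfp with the accession as filed and its product quenches rhodamine fluorescence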
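Reaction rates are the 30-min fluorescence difference (ex 525, em 598 nm) in wells containing 15 nM Sfp, 5 uM rhodamine-CoA and 12.5 uM BHQ-2-YbbR at pH 7.6 with 10 mM MgCl2.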
BAZ2B block – qHTS Assay for Inhibitors of BAZ2B | Bromodomain adjacent to zinc finger domain protein 2B (Homo sapiens), Q9UIF8 | AlphaScreen BAZ2B-H3K14Ac peptide displacement | Potency, µM (top dose mostly 114 µM), most hits filed as inhibitors | actives 4.4% (n = 360,000) | AID 504333, 2011; note: nearly all actives have a fitted effect of over 60% in size
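Inhibition is scored as reduced AlphaScreen emission. The BAZ2B/b-H3(5-23)K14Ac complex (50 nM each) in PBS pH 7.4, 0.01% Tween-20 meets compound (up to 110 uM) for 30 min at RT before bead addition.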
G9a inh – qHTS Assay for Inhibitors of Histone Lysine Methyltransferase G9a | Histone-lysine N-methyltransferase EHMT2 (Homo sapiens), Q96KQ7 | G9a H3K9 monomethylation, AlphaScreen, 2 h | Potency, µM (highest dose often 102 µM), usual class: inhibitors | actives 8.8% (n = 350,000) | AID 504332, 2011; note: nearly all actives have a fitted effect of over 75% in size
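Using a bead-based AlphaScreen, monomethylated H3K9 product from 2 h room-temperature reactions (G9a 20 nM, peptide 500 nM, SAM 20 uM) was detected with 0.5 ug/mL rabbit anti-H3K9me1 antibody.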
HP1b binding inh – HTS for Inhibitors of HP1-beta Chromodomain Interactions with Methylated Histone Tails | Chromobox protein homolog 1 (Homo sapiens), P83916 | AlphaScreen HP1-beta / biotin-H3K9me3 peptide binding | Potency, µM (series often up to 114 µM), usual class: inhibitors | actives 0.56% (n = 390,000) | AID 540317, 2011; note: nearly all actives have a fitted effect of over 70% in size
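HP1-beta protein (50 nM final) preincubated 30 min at room temperature with biotinylated H3(1-18)K9me3 peptide (50 nM) in PBS pH 7.4, 0.01% Tween-20, then compound added for 30 min. AlphaScreen streptavidin donor/nickel chelate acceptor beads (10 ug/mL final), 30 min dark, luminescence read.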
JMJD2A Tudor – qHTS Assay for Inhibitors of JMJD2A-Tudor Domain | actives 4.4% (n = 390,000) | Potency, µM (series often up to 114 µM), hits mostly inhibitors | AlphaScreen JMJD2A-Tudor / H3K4me3 peptide binding | Lysine-specific demethylase 4A (Homo sapiens), O75164; note: nearly all actives have a fitted effect of over 50% in size
Of the large screens only hits and unclear results are named; the others gave an inactive call. Calls come from the whole dose curve; as a rule, active = well fitted curve in the direction sought with a large enough effect; inconclusive = small, poorly fitted or top-dose-only effect, or another doubt; inactive = no such curve, though single readings can be large; an effect the other way counts as inactive or inconclusive.

COCCSc1ccccc1C(=O)Nc1cc(C)on1	Sfp PPTase inh 32µM, BAZ2B block inconclusive, G9a inh 1.1µM, HP1b binding inh inconclusive
Cc1cc(=O)n(CC(C)O)c(O)c1C#N (stereo not drawn)	G9a inh 10µM
Cn1cnnc1SCC(=O)Nc1ccc(F)cc1	none (no result: L3MBTL1 inh)
COc1ccccc1CNC(=O)c1ccc2c(c1)nc(C)n2-c1ccccc1OC	G9a inh inconclusive (no result: L3MBTL1 inh, Sfp PPTase inh)
O=C(O)c1cc(=O)[nH]c2ccccc12	none (no result: L3MBTL1 inh, Sfp PPTase inh, BAZ2B block, G9a inh)
CC1CCc2c(sc(NC(=O)Cn3cnc([N+](=O)[O-])n3)c2C(N)=O)C1 (stereo not drawn)	none (no result: BAZ2B block)
COc1cc(C(=S)N2CCCC2)ccc1OCc1ccc(C)cc1	G9a inh 32µM
Cc1ccc(-c2nnc3sc(C4COc5ccccc5O4)nn23)cc1 (stereo not drawn)	none
COCCSc1ccccc1C(=O)Nc1cccnc1	Sfp PPTase inh inconclusive, G9a inh 1.6µM (no result: L3MBTL1 inh)
O=C1C(Nc2ccccc2)=C(N2CCCCC2)C(=O)c2ccccc21	BAZ2B block 25µM, HP1b binding inh inconclusive, JMJD2A Tudor 40µM
COc1ccc(N2CCN(C(=O)c3cccc(NS(=O)(=O)c4cccc(F)c4)c3)CC2)cc1	BAZ2B block 40µM (no result: L3MBTL1 inh, G9a inh)
CC(=O)OCCCn1c(C)[n+](C)c2cc(Cl)c(Cl)cc21	G9a inh 31.6µM, JMJD2A Tudor 31.6µM
CCCCOc1ccc(S(=O)(=O)Nc2ccc(-c3ccc(N4CCCCC4)nn3)cc2)cc1	none (no result: L3MBTL1 inh, Sfp PPTase inh)
Cc1cc(C)c2nc(N3CCC(C(=O)NCCCN4CC(C)CC(C)C4)CC3)sc2c1 (stereo not drawn)	none (no result: L3MBTL1 inh)
O=C(CNC(=O)c1ccccc1Br)N/N=C/c1cc(Br)ccc1O	none (no result: L3MBTL1 inh)
COc1ccc(-c2cc(=O)oc3cc(OCC(=O)Nc4ccccn4)ccc23)cc1	JMJD2A Tudor 18µM (no result: L3MBTL1 inh)
Cc1ccc(NC(=O)Cn2sc3nc(C)cc(C)c3c2=O)c(Cl)c1	Sfp PPTase inh 2.82µM, BAZ2B block 44.7µM, G9a inh 0.355µM, HP1b binding inh inconclusive, JMJD2A Tudor 1.58µM
Cc1ccc(C(CCN)c2ccco2)cc1 (stereo not drawn)	none (no result: L3MBTL1 inh)
CC(Cc1nnc(N)s1)c1ccccc1 (stereo not drawn)	Sfp PPTase inh 50µM, G9a inh 32µM
CC(C)c1ccc(O)c(N)c1	Sfp PPTase inh 11µM, BAZ2B block inconclusive, G9a inh 1.4µM
Cc1nc(C)c(C(=O)NNS(=O)(=O)c2ccc3ccccc3c2)s1	G9a inh inconclusive, JMJD2A Tudor 25.1µM
CCn1cc(C(=O)O)c(=O)c2cc(F)c(N3CCN(C(=S)Nc4ccccc4OC)CC3)cc21	none
COc1ccc(/C=N/n2c(-c3cccs3)n[nH]c2=S)cc1	G9a inh inconclusive, JMJD2A Tudor 45µM
COc1cc2c(cc1OC)CN(C(=O)c1cc(S(=O)(=O)N3CCOCC3)ccc1Cl)CC2	G9a inh 50µM, JMJD2A Tudor inconclusive
O=C(Cc1ccccc1)Nc1nc2ccccc2s1	none
O=[N+]([O-])c1ccc(-c2nn(-c3ccccc3)cc2/C=N/n2c(-c3cccs3)n[nH]c2=S)cc1	none (no result: L3MBTL1 inh, G9a inh)
COc1cc(OC)cc(C(=O)N2CCCC(Nc3ccc(F)cc3)C2)c1 (stereo not drawn)	none (no result: L3MBTL1 inh, G9a inh)
Cc1ccc(C)c2nc3sc(C(=O)N4CCCc5ccccc54)c(N)c3cc12	G9a inh inconclusive
Cc1cc(=O)n(CCCO)c(O)c1C#N	G9a inh 44.7µM
C[C@]12CCC(=O)C=C1CC[C@@H]1[C@H]2[C@@H](O)C[C@@]2(C)[C@H]1CC[C@]2(O)C(=O)CO	none (no result: L3MBTL1 inh, BAZ2B block, HP1b binding inh, JMJD2A Tudor)
Cc1cc(NC(=O)CSc2cn(C)c3ccccc23)no1	G9a inh 25.1µM (no result: L3MBTL1 inh)
COc1cc(C(=S)N2CCCCC2)ccc1OCC(=O)N1CCCC1	none
COc1ccnc(N2CCN(c3cccc(C(F)(F)F)c3)CC2)c1C#N	none
O=C(Nc1nncs1)c1ccc2c(c1)OCO2	G9a inh 50.1µM (no result: L3MBTL1 inh)
CCOc1ccccc1NC(=S)NCC1CCCO1 (stereo not drawn)	G9a inh inconclusive
Cc1cc(NC(=O)CSc2cn(CCNC(=O)c3ccccc3)c3ccccc23)no1	G9a inh inconclusive, HP1b binding inh 8.91µM, JMJD2A Tudor 22.4µM (no result: L3MBTL1 inh)
COc1ccc(C(=O)CCC(=O)O)c2ccccc12	none (no result: L3MBTL1 inh, BAZ2B block, HP1b binding inh, JMJD2A Tudor)
COC1CC2CCC(C)[C@](O)(O2)C(=O)C(=O)N2CCCCC2C(=O)OC(C(C)CC2CCC(O)C(OC)C2)CC(=O)C(C)/C=C(/C)C(O)C(OC)C(=O)C(C)CC(C)C=CC=C/C=C\1C (stereo partly drawn)	none (no result: L3MBTL1 inh, BAZ2B block, HP1b binding inh, JMJD2A Tudor)
CCOc1ccc(-c2nc(C#N)c(N3CCN(C)CC3)o2)cc1	none (no result: L3MBTL1 inh)
CC(C)(C)OC(=O)C[C@@H]1C/C=C\C[C@H](CC(=O)N(CCO)Cc2ccccc2)C(=O)NC[C@H](c2ccccc2)OC1=O	none (no result: Sfp PPTase inh, BAZ2B block, G9a inh)
O=C(CN1C(=O)C(=O)N(Cc2ccccc2)C1=O)Nc1ccc(F)c(Cl)c1	none (no result: BAZ2B block)
